Test results as given in PubChem BioAssay AID463082 (The Scripps Research Institute Molecular Screening Center, 2010).
Screen size: about 330,000 compounds; about 4,900 (1.5%) were called active.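 How the source made its calls: active means inhibition above the mean inhibition across the screen plus 3 SD (cut at about 25% in these data); inactive means the rest.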 The sample as a whole holds a higher share of actives than the screen did.

target: Platelet-activating factor acetylhydrolase (Homo sapiens) (UniProt Q13093); assay: pPAFAH enzyme inhibitors, primary screen, biochemical, fluorescence polarization, human (AID 463082); settings: recombinant pPAFAH, FP-rhodamine probe fluorescence polarization; at 3.39 µM; active compounds read high;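 further: inhibitors block binding of the rhodamine activity-based probe so polarization drops; 0% = enzyme with DMSO and 100% = wells lacking pPAFAH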
Sequence (Q13093 whole entry, looked up): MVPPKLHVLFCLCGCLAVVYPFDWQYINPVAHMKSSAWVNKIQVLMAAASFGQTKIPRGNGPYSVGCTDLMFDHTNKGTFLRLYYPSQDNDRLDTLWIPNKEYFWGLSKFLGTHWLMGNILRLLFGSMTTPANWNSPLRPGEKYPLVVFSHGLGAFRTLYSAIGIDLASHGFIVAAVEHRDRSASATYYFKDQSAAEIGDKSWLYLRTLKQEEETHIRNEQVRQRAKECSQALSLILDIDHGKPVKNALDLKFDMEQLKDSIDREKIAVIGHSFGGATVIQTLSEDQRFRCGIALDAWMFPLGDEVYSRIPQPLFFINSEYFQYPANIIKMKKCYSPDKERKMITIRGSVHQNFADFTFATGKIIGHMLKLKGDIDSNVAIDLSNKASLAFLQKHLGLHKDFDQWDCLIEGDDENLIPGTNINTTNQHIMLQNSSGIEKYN

Row | SMILES | inhibition
1 | O=C(Nc1ccc(F)cc1)N1CCCC(c2nc3c(nnn3Cc3ccccc3Cl)c(=O)[nH]2)C1 (stereo not given) | 1.47% (inactive)
2 | CSc1nnc(SCc2nc3sc(C(=O)O)c(C)c3c(=O)[nH]2)s1 | 49.9% (active)
3 | CCC(C)N(C(=O)Cn1nc(C)c([N+](=O)[O-])c1C)C1CCS(=O)(=O)C1 (stereo not given) | -1.29% (inactive)
4 | Cc1cccc(-n2c(C)cc(/C=N\NC(=O)c3cccs3)c2C)c1 | 22% (inactive)
5 | CC(C)N(C(=O)[C@H]1C[C@H](CC(=O)NCCC2=CCCCC2)C(=O)N2CCc3c([nH]c4cc(CCC(=O)N(C)C)ccc34)[C@]12C)C(C)C | 16.4% (inactive)
6 | COc1ccc(C(CNC(=O)c2ccc(NS(=O)(=O)c3ccc(F)c(C)c3)cc2)N(C)C)cc1 (stereo not given) | 7.73% (inactive)
7 | COCCNc1cc(-c2ccccc2)nc2cc(-c3cccc(F)c3)nn12 | -13.5% (inactive)
8 | Cc1ccccc1CN1C[C@@H]2C[C@@H](c3cn(C)nc3-c3ccccc3)N3CCC[C@@]23C1=O | 8.05% (inactive)
9 | O=C(Nc1ccc2c(c1)OCO2)C1CC(c2c(F)cccc2Cl)=NO1 (stereo not given) | 1.16% (inactive)
10 | O=c1[nH]cnc2c1c(-c1ccccc1)cn2-c1ccc(F)cc1 | 29.6% (active)
11 | CCc1ccc(-c2nn(-c3ccccc3)cc2CSC(=N)N)cc1 | 3.9% (inactive)
12 | Cc1ccn2c(=O)nc(SCC(=O)NCc3ccc(F)cc3)nc2c1 | 26.8% (active)
13 | O=S(=O)(N/N=C\c1cccn1-c1ccccc1)c1ccc2ccccc2c1 | 25% (active)
14 | Cc1snc(SCc2c(F)cccc2Cl)c1C#N | 24.7% (active)
15 | O=C(NCc1cccc(Cl)c1)C1CCN(c2nnc(N3CCCC3=O)s2)CC1 | 3.53% (inactive)
16 | CC(Cc1cccs1)N(Cc1ccc(Cl)cc1)C(=O)c1ccncc1 (stereo not given) | 6.35% (inactive)
17 | Cc1cc(N2CCCC2)ccc1NC(=O)COc1ccc(Cl)cc1 | 27.4% (active)
18 | CCc1nc2sc(C(=O)O)c(N)c2c2c1CCCC2 | 1.17% (inactive)
19 | COc1cc(C2C(C#N)=C(N)Oc3n[nH]c(-c4ccccn4)c32)cc(OC)c1OC (stereo not given) | 2.74% (inactive)
20 | Cn1nccc1NC(=O)Nc1ccc(OC(F)(F)F)cc1 | -4.08% (inactive)
21 | O=C(CNC(=O)C1COc2ccccc2O1)N/N=C/c1cc(Br)c(O)c(Br)c1 (stereo not given) | 26.3% (active)
22 | Oc1ccc2ccccc2c1N=Nc1nccs1 | 17.6% (inactive)
23 | CC(C)Oc1c(Br)cc(Br)cc1/C=N/NC(N)=S | 1.45% (inactive)
24 | Cc1ccc(CNC(=O)COc2ccc(S(=O)(=O)NC(C)C)cc2)cc1 | -3.29% (inactive)
25 | Cc1cc(C(=O)CSc2nc(N)cc(=O)[nH]2)c(C)n1CCc1ccc(Cl)cc1 | 69.6% (active)
26 | CCOC(=O)c1c(C)oc2cc(Br)c(OCC(N)=O)cc12 | -0.28% (inactive)
27 | CC(C)c1ccc(NC(=S)NNc2ccc(Cl)c(C(=O)O)c2)cc1 | 38.3% (active)
28 | Cc1cc(C)cc(OCC(=O)Nc2ccc(N3CCOCC3)cc2N2CCOCC2)c1 | 4.92% (inactive)

Row | SMILES | inhibition
29 | O=C(Nc1cccc(F)c1)c1cc(-c2ccco2)nc2ccccc12 | 16% (inactive)
30 | O=C(CO/N=C/c1ccccc1O)NNC(=O)c1ccccc1Cl | 0.6% (inactive)
31 | Cn1cccc1C(C#N)c1ccccc1C#N (stereo not given) | 6.28% (inactive)
32 | Cc1ccc(C)c(NC(=S)NNC(=S)Nc2ccc(C(C)C)cc2)c1 | 22.5% (inactive)
33 | Cc1cccc(Cn2cnc3c(N)c(C)c(C)cc32)c1 | 9.5% (inactive)
34 | COc1ccccc1C(=O)N(Cc1ccc(C)o1)C1CCS(=O)(=O)C1 (stereo not given) | 0.97% (inactive)
35 | Cc1ccc(C(=O)OCC(=O)NC(=O)Cc2ccccc2)c(O)c1 | 5.13% (inactive)
36 | CC1C(=O)Nc2ccc(S(=O)(=O)N3CCN(c4ccccc4F)CC3)cc2NC1=O (stereo not given) | 7.62% (inactive)
37 | Nc1cccc(S(=O)(=O)Nc2ccc(SC(F)F)cc2)c1 | 26.6% (active)
38 | CC(=O)Nc1ccccc1OC(=O)N1CCOCC1 | -0.96% (inactive)
39 | CCN(Cc1ccccc1)C(=O)Cc1ccc(OC)c(S(=O)(=O)N2CCOCC2)c1 | -1.51% (inactive)
40 | COC(=O)c1cccc(N(C(=O)c2ccco2)C(C(=O)NC2CCCC2)c2ccco2)c1 (stereo not given) | -7.26% (inactive)
41 | O=C(O)C(c1ccccc1)N1C(=O)/C(=C\c2ccc(-c3cccc(Cl)c3)o2)SC1=S (stereo not given) | 70.4% (active)
42 | COC(=O)c1onc(-c2c(OC)cc(OC)cc2OC)c1C(=O)OC | -0.73% (inactive)
43 | COC(=O)c1c(NC(=O)CCN2CCOCC2)sc2c1CCCC2 | 7.3% (inactive)
44 | Cc1ccc(NC(=O)CN2CCCCC2)c2c1CC(C)(C)O2 | 1.85% (inactive)
45 | CCc1ccc(NC(=O)CN2C(=O)CSC2=O)cc1 | -3.77% (inactive)
46 | Cc1cc(S(=O)(=O)Nc2ccc(C(=O)NCC(c3ccco3)N3CCCC3)cc2)ccc1F (stereo not given) | -0.43% (inactive)
47 | COc1ccc(-c2nn(-c3ccccc3)cc2/C=C\C(=O)Nc2ccc(C(=O)O)cc2)cc1 | -67.2% (inactive)
48 | COc1ccc(-n2cc(-c3ccccc3)c3c(=S)nc[nH]c32)cc1 | 16.5% (inactive)
49 | CC(=O)Nc1ccc(Oc2ccc3c(c2)C(=O)NC3=O)cc1 | -0.12% (inactive)
50 | CCOC(=O)c1ccc2c(c1)nc(SCC(=O)NC(C)C)n2CC | 3.79% (inactive)
51 | CCn1c(SCC(=O)N/N=C/c2ccccc2OCC(=O)O)nnc1-c1ccc(C(C)(C)C)cc1 | 11.4% (inactive)
52 | O=C(Nc1nnc(CCOCCOCCc2nnc(NC(=O)c3ccco3)s2)s1)c1ccco1 | 8.62% (inactive)
53 | Cc1nn(C(C)C(=O)N2CCOCC2)c(=O)c2nn(-c3ccccc3)c(C)c12 (stereo not given) | -0.47% (inactive)
54 | COc1cc([N+](=O)[O-])ccc1NC(=O)COC(=O)CCOc1ccc(C)cc1 | 6.88% (inactive)
55 | Cc1ccc(-c2noc(CSc3nnc(-c4ccccc4)n3C)n2)cc1 | 2.63% (inactive)
